{"source": "PubChem BioAssay (NCI)", "note": "About 83,000 compounds went through this panel and 20% of them were active in at least one assay; those are over-represented in the sample as a whole.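 Activity criterion: percent growth below 10, measured after cells in 96-well plates were exposed to a single compound concentration for 48 hours.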 A number with no mark means an inactive call. Activity calls are given as the source filed them."}
{"tested_on": "EKVX NSCLC", "assay": "NCI-60 one-dose screen, 48 h (100 = growth as untreated, 0 = no growth, -100 = all killed)", "settings": "10 µM unless noted", "method": "Growth inhibition of the EKVX human Non-Small Cell Lung tumor cell line is measured as a screen for anti-cancer activity. Cells are grown in 96 well plates and exposed to the test compound for 48 hours. Compounds are tested at a single concentration, which is 10^-5 M for most compounds. The reported endpoint is percent growth (GI% or GIPRCNT), where numbers from 0 - 100% represent growth inhibition, and numbers from -100% - 0 represent cell death. For example, a value of 40 represents 60% growth inhibition. A value of 0 means no net growth occurred over the course of the experiment. A value of -40 indicates 40% of cells at the beginning of the experiment died by the end of the experiment. A value of -100 means all cells are dead at the end of the experiment.\nNCI-60 Human Tumor Cell Lines Screen was performed using the standard one-dose NCI protocol, which is described in more detail at https://dtp.cancer.gov/discovery_development/nci-60/default.htm.\nCompounds with GIPRCNT values below 10 were considered active. Activity score was based on GIPRCNT using the following formula: […]\nScore is 0 for GIPRCNT values of 100 or above, 50 for GIPRCNT values of 0, and 100 for GIPRCNT values of -100."}
{"compound": "Cc1ccc(NC(=O)c2ccccc2Cl)cc1", "growth": "105%"}
{"compound": "CCN(Cc1ccc(Cl)c(Cl)c1)c1ccc2nc(N)nc(N)c2c1C", "growth": "-56.8% (active)"}
{"compound": "CCCCCCCCCCCCCCCCCCSC(=N)N", "growth": "88.3%"}
{"compound": "CC(=O)C1C(=O)C(=O)N(c2ccc(Cl)c(Cl)c2)C1=O", "note": "(stereo not given)", "growth": "92.1%"}
{"compound": "Nc1cccc2cccc(O)c12", "growth": "94.6%"}
{"compound": "CSc1nsc(N)n1", "growth": "97.4%"}
{"compound": "COc1nc2ccccc2s1", "growth": "108%"}
{"compound": "Nc1ccn(C2CC(N)C(CO)O2)c(=O)n1", "note": "(stereo not given)", "growth": "100%"}
{"compound": "CCN(C(=O)Nc1ccccc1Cl)c1ccccc1", "growth": "111%"}
{"compound": "N#Cc1ccc(OC(=O)Nc2c(Cl)cc(Cl)cc2Cl)cc1", "growth": "107%"}
{"compound": "O=C1C=CC(=O)C2=C1CCCC2", "growth": "69.1%"}
{"compound": "c1ccc(Nc2ccccn2)nc1", "growth": "91.8%"}
{"compound": "CCCNS(=O)(=O)c1ccc(Cl)cc1", "growth": "91.6%"}
{"compound": "O=c1cc(C(F)(F)F)[nH]c(=S)[nH]1", "growth": "95%"}
{"compound": "CC1CC2C3CCC4=CC(=O)CCC4(C)C3CCC2(C)C1(O)C(=O)CO", "note": "(stereo not given)", "growth": "99.4%"}
{"compound": "COc1c(CNC(=O)CCl)cc2[nH]c(C)cc2c1CNC(=O)CCl", "growth": "65.1%"}
{"compound": "O=C(c1cccc(C(=O)c2ccc3c4c(cccc24)C(=O)N(c2ccccc2)C3=O)c1)c1ccc2c3c(cccc13)C(=O)N(c1ccccc1)C2=O", "growth": "104%"}
{"compound": "Cc1cc2c(C(C)C)c(O)c(O)c(C=Nc3ccccc3[N+](=O)[O-])c2c(O)c1-c1c(C)cc2c(C(C)C)c(O)c(O)c(C=Nc3ccccc3[N+](=O)[O-])c2c1O", "growth": "60.7%"}
{"compound": "Nc1ccc2ccccc2c1-c1c(N)ccc2ccccc12", "growth": "36.5%"}
{"compound": "O=c1n(CC2CO2)c(=O)n(CC2CO2)n1CC1CO1", "note": "(stereo not given)", "growth": "97.4%"}
{"compound": "OCCOc1ccc(-c2cc(-c3ccccn3)nc(-c3ccccn3)c2)cc1", "growth": "18.5%"}
{"compound": "Cc1cc(Nc2ccc3c(c2)OCO3)c2cc3c(cc2n1)OCO3", "growth": "44.9%"}
{"compound": "OC1Cc2ccccc2C1", "growth": "99.9%"}
{"compound": "Nc1nc2nnc(-c3ccccc3)c(-c3ccccc3)n2n1", "growth": "92.8%"}
{"compound": "Cc1ccccc1CC(N)C(=O)O", "note": "(stereo not given)", "growth": "103%"}
{"compound": "CCOC(=O)Nc1nccs1", "growth": "99.4%"}
{"compound": "CCOC(=O)C(C#N)=C1CCN(C)CC1", "growth": "112%"}
{"compound": "CCOc1ccc2c(c1)c(C)cc(C)[n+]2CC", "growth": "35.9%"}
{"compound": "O=Cc1ccc(O)c(O)c1", "growth": "103%"}
{"compound": "OCCc1ccc(Cl)cc1", "growth": "97.9%"}
{"compound": "CN(C)c1ncnc2c1cnn2C", "growth": "102%"}
{"compound": "CC(C)NC(=O)OCc1c(COC(=O)NC(C)C)c(-c2ccc(Cl)cc2)n2c1CCC2", "growth": "76.6%"}
{"compound": "OCCNc1ccccc1", "growth": "111%"}
{"compound": "Cc1ccc(S(=O)(=O)CCCl)cc1", "growth": "97.6%"}
{"compound": "O=[N+]([O-])c1c(O)c(CNCCCO)cc(CNCCCO)c1O", "growth": "96.1%"}
{"compound": "BrCc1cccc(C[P+](c2ccccc2)(c2ccccc2)c2ccccc2)c1", "growth": "44.6%"}
{"compound": "CCOC(=O)CNC(=O)Sc1ccc(C(C)(C)C)cc1", "growth": "111%"}
{"compound": "CC(C)N1CC(=O)N2CSCC2C1=O", "note": "(stereo not given)", "growth": "105%"}
{"compound": "O=C(NCc1ccco1)Nc1cccc2c(NC(=O)NCc3ccco3)cccc12", "growth": "116% [100 µM]"}
{"compound": "Cc1ccc([N+](=O)[O-])c(C)n1", "growth": "97.2%"}
